Test results taken from PubChem BioAssay (NCI).
About 83,000 compounds went through this panel and 20% of them were active in at least one assay; those are over-represented in the sample as a whole.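 How to read the values: 0–100, growth inhibition (40 = 60% inhibited); 0, no net growth; -100 to 0, cell death (-40 = 40% of starting cells died; -100 = all dead).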 Values without a mark were called inactive. Active and inactive are the calls of the source. How the source made its calls: active means growth percent below 10; inactive means the rest.

What was measured:
Assay in all cases: NCI-60 one-dose screen, 48 h (100 = growth as untreated, 0 = no growth, -100 = all killed)
Conditions in all cases: 10 µM unless noted
HCT-15 colon = system: HCT-15 colon
HT29 colon = system: HT29 colon
SNB-75 CNS = system: SNB-75 CNS
SNB-19 CNS = system: SNB-19 CNS
U251 CNS = system: U251 CNS
PC-3 prostate = system: PC-3 prostate
SK-MEL-5 melanoma = system: SK-MEL-5 melanoma
UACC-62 melanoma = system: UACC-62 melanoma
LOX IMVI melanoma = system: LOX IMVI melanoma
SK-MEL-28 melanoma = system: SK-MEL-28 melanoma
EKVX NSCLC = system: EKVX NSCLC
SN12C renal = system: SN12C renal
UO-31 renal = system: UO-31 renal
TK-10 renal = system: TK-10 renal
ACHN renal = system: ACHN renal
CAKI-1 renal = system: CAKI-1 renal
CCRF-CEM leukemia = system: CCRF-CEM leukemia
MOLT-4 leukemia = system: MOLT-4 leukemia
SK-MEL-2 melanoma = system: SK-MEL-2 melanoma
A498 renal = system: A498 renal

| Structure (SMILES) | growth (HCT-15 colon) | growth (HT29 colon) | growth (SNB-75 CNS) | growth (SNB-19 CNS) | growth (U251 CNS) | growth (PC-3 prostate) | growth (SK-MEL-5 melanoma) | growth (UACC-62 melanoma) | growth (LOX IMVI melanoma) | growth (SK-MEL-28 melanoma) | growth (EKVX NSCLC) | growth (SN12C renal) | growth (UO-31 renal) | growth (TK-10 renal) | growth (ACHN renal) | growth (CAKI-1 renal) | growth (CCRF-CEM leukemia) | growth (MOLT-4 leukemia) | growth (SK-MEL-2 melanoma) | growth (A498 renal) |
| --- | --- | --- | --- | --- | --- | --- | --- | --- | --- | --- | --- | --- | --- | --- | --- | --- | --- | --- | --- | --- |
| Cc1ccc(/C=N/NC(=O)CSc2nc3ccccc3c(=O)n2Cc2ccc(S(N)(=O)=O)cc2)cc1 | 89.3% | 86.3% | 71% | 89.9% | 93.9% | 89.3% | 74.4% | 78.1% | 82.9% | 93.2% | 90.8% | 97.3% | 80.8% | 106% | 100% | 64% | 87.8% | 86.8% | – | – |
| CCCCCN1C=C/C(=C\C(=O)N(C)c2ccc(OC(F)(F)F)cc2)c2ccccc21 | 99.8% | 81.2% | 104% | 96.9% | 95.4% | 93.7% | 96.5% | 89.3% | 101% | 109% | 87.2% | – | 77.4% | 105% | 108% | 89.4% | 104% | 95.8% | – | – |
| O=C(NCCNc1nccc(-c2c(-c3cccc(F)c3)nc3sccn23)n1)c1ccc(Cl)cc1 | 40.1% | 35.2% | 63.5% | 71.9% | 66.1% | 72.5% | 33.6% | 14.7% | 43.4% | – | 63.2% | 52.5% | 28.1% | 75.4% | 34.2% | 41.5% | 58.2% | 65.7% | 62.5% | – |
| O=C1/C=C/[C@@H](O)[C@@H]2C[C@@H](O)C[C@H]2/C=C/CCC[C@H](CCc2ccc3ncccc3c2)O1 | 6.02% (active) | -19.6% (active) | 33.2% | 28.9% | 21.7% | 18.3% | -95.8% (active) | – | -66.5% (active) | -0.806% (active) | 3.05% (active) | 6.22% (active) | -0.158% (active) | -23.9% (active) | 5.12% (active) | -10.2% (active) | 7.39% (active) | -35.7% (active) | -18.3% (active) | -36.4% (active) |
| NC(=NCCCOc1ccc(F)cc1)Nc1ccc(I)cc1 | 75.3% | 38.2% | 63.6% | 78.1% | 78.6% | 59.1% | 38.2% | – | 84.4% | 88.3% | 76% | 81% | 59.2% | 73% | 73.5% | 74.5% | 79.3% | 40.9% | 84.1% | – |
| O=C1NN(C(=O)c2ccccc2)C(c2ccc(Cl)c(Cl)c2)=C/C1=C\c1ccc([N+](=O)[O-])cc1 | 71.8% | 101% | 65.3% | 58.7% | 69.7% | 46.7% | 86.8% | – | 86.9% | 111% | 88.3% | 92.3% | 61.9% | 106% | 90.3% | 77.1% | 88.5% | – | 100% | 80.4% |
| S=c1cc(S)c2cc(Br)ccc2[nH]1 | 99.8% | 96.9% | 105% | 94.1% | 98.3% | 78.8% | 89% | – | 95.9% | 98% | 105% | 98.8% | 86.8% | 125% | 90.4% | 101% | 100% | 98.7% | 93.9% | – |
| COc1cc(/C=C\C(=O)O)ccc1OCc1ccccc1 | 107% | 105% | 103% | 99.2% | 84.9% | 92.8% | 94.2% | – | 95.7% | 110% | 115% | 95% | 81.4% | 101% | 102% | 99.4% | 98.3% | 96.3% | 93.5% | – |
| CN(C)CCC(=O)c1ccc([N+](=O)[O-])cc1 | 103% | 96.7% | 90.9% | 107% | 105% | 93.6% | 99% | – | 111% | 104% | 106% | 99.1% | 85.9% | 98.2% | 110% | 96.3% | 97.2% | 112% | 109% | 88.4% |
| C=C1C(=O)O[C@H]2[C@H]1CC/C(COC(=O)NCc1c[nH]c3ccc(Br)cc13)=C\CC[C@@]1(C)O[C@@H]21 | -70.2% (active) | -76.6% (active) | -5.16% (active) | 40.2% | 3.96% (active) | 15.4% | -27.1% (active) | – | -82% (active) | -33.5% (active) | -16.5% (active) | -43.2% (active) | -98.3% (active) | -68.7% (active) | -71.2% (active) | -92.8% (active) | -13.1% (active) | -2.46% (active) | 1.8% (active) | – |
| Cc1c(C(=O)NCCC(=O)NO)sc2ncnc(Nc3ccc(NC(=O)Nc4cccc(C(F)(F)F)c4)cc3)c12 | 101% | 110% | 78.8% | 93.6% | 80.2% | 100% | 97.1% | – | 94.5% | 110% | 90.8% | 100% | 87.1% | 140% | 102% | 99.3% | 98.8% | 106% | 109% | – |
| CC(=O)O[C@H]1Cc2c([nH]c3ccccc23)[C@@H](c2ccc(Cl)cc2)N1C(=O)CCNC(C)(C)C | 69.9% | 29% | 42.6% | 69.3% | 50.6% | 36.3% | -79.5% (active) | 53.1% | 25.6% | – | 67.2% | – | 23.7% | 94.5% | 64.5% | 63.6% | 41% | 28.6% | 79.4% | – |
| O=C(N/N=C/c1ccc(Oc2ccccc2)cc1)c1cnn2c1NC(c1ccccc1)C2 (stereo not drawn) | 33.9% | 65.8% | 76.8% | 61% | 48.1% | 46.7% | 41.5% | – | 57.2% | 56.2% | 77.6% | 71.8% | 60.7% | 66.8% | 35.2% | 33.6% | 67.5% | 75.1% | 4.54% (active) | – |
| CC1=C(C(=O)/C=C/c2c[nH]c3ccccc23)C(c2ccccc2)NC(=S)N1 (stereo not drawn) | 101% | 106% | 65.5% | 91.7% | 101% | 95.1% | 98.3% | – | 94.3% | 104% | 85.1% | 91.6% | 63.9% | 135% | 93.5% | 77.8% | 103% | 101% | 99.2% | – |
| COc1cc2cc(Oc3cccc(NC(=O)Nc4cc(C(F)(F)F)cc(C(F)(F)F)c4)c3)c(C)nc2cc1OC | 2.75% (active) | 4.89% (active) | 9.73% (active) | 15.5% | -26.5% (active) | 6.82% (active) | -58.5% (active) | -34.6% (active) | 1.98% (active) | – | 2.88% (active) | – | 11.6% | 13.2% | 5.82% (active) | 6.4% (active) | 0.186% (active) | – | -30.4% (active) | -11.5% (active) |
| COc1ccc(N2CCN(c3ccc(NC4=C(Cl)C(=O)c5ncccc5C4=O)cc3)CC2)cc1 | 40.9% | 49.9% | 52.8% | 29.4% | 26.7% | 53% | 50.5% | – | 35.3% | 71% | 78.8% | 45.5% | 46.2% | 74.8% | 67.3% | 61.1% | 24.6% | 53.3% | 71.8% | – |
| CCCCCN1C=C/C(=C\C(=O)n2ccc3ccccc32)c2ccccc21 | 98.4% | 80.6% | 90.9% | 106% | 91.1% | 85.3% | 97.3% | – | 92% | 104% | 69.3% | 89.9% | 49.4% | 110% | 93.5% | 70.6% | 94.6% | 90% | 96.9% | – |
| CCN(Cc1ccccc1)c1ccc(C=O)cc1 | 91% | 107% | 82.1% | 99.2% | 92% | 75.3% | 98.9% | – | 91% | 115% | 106% | 96.7% | 74.6% | 64.2% | 91.9% | 88% | 45.5% | 97.2% | 98.3% | – |
| COc1cc2c(c(OC)c1OC)CCC(c1cccc(NC(=O)c3cccc(Br)c3)c1)O2 (stereo not drawn) | 87.7% | 87% | 86.8% | 94.5% | 93.5% | 76.1% | 88.2% | – | 92.4% | 90.9% | 84.6% | 87.6% | 79% | 91.8% | 94.2% | 91.5% | 88% | 74.3% | 103% | – |
| CCC(CC)NCC(C)(C)O | 101% | 108% | 98.1% | 94.6% | 103% | 89.9% | 110% | – | 101% | 115% | 102% | 97.9% | 88.2% | 109% | 102% | 89.5% | 100% | 103% | 110% | – |
| COc1cc(C(=O)Nc2cc3c(cc2Oc2cc(C)cc(C)c2)C(=O)N(C)[C@@H](CC(=O)N(C)O)C(=O)N3)c(Br)c(OC)c1OC | -16.2% (active) | -14.5% (active) | -48.1% (active) | -21.9% (active) | -0.595% (active) | -14.5% (active) | -71.7% (active) | – | -41.5% (active) | -49.1% (active) | -18.8% (active) | -27.7% (active) | -32.4% (active) | -12.2% (active) | -30% (active) | -5.8% (active) | 2.91% (active) | – | -55.3% (active) | -56.7% (active) |
| Brc1ccc(Nc2csc(-c3ccccn3)n2)cc1 | 67.4% | 81.4% | 72.3% | 96% | 101% | 85.3% | 95.4% | – | 72.1% | 109% | 85.4% | 91.6% | 52.2% | 119% | 82.4% | 63.6% | 97.2% | 96.6% | 96.4% | – |
| CC1=C(C(=O)/C=C/c2ccc(N(C)C)cc2)C(c2ccccc2)NC(=S)N1 (stereo not drawn) | 105% | 102% | 86.9% | 95.1% | 101% | 98.3% | 99.3% | 94.3% | 98.5% | – | 97.7% | 96.9% | 75.4% | 107% | 100% | 89.8% | 108% | 101% | 102% | – |
